Source: PubChem (National Center for Advancing Translational Sciences (NCATS))
Shown are actives, neighbours in structure and some others; about 7.3% of the full set was active somewhere.
Vaccinia Venus = qHTS for Stage-Specific Inhibitors of Vaccinia Orthopoxvirus: Venus Reporter Primary qHTS. 330,000 compounds, 0.46% hits. Potency, µM (series often up to 36.5 µM), for inactives: top-dose activity change, negative = inhibition, actives largely listed as inhibitors. AID 720580, 2013. Vaccinia virus Venus reporter expression, fluorescence; calls by dose curve; tested in A549 cells; note: potency is the fitted concentration of half-maximal effect; nearly all actives have a fitted effect of over 30% in size
FMDV inh = High Throughput Screening for Foot and Mouth Disease Virus Antivirals; FMDV antiviral cell-based qHTS; Potency, µM (top dose mostly 57.9 µM), for the others: top-dose activity change, negative = inhibition, actives largely listed as inhibitors; 410,000 compounds, 1.2% hits; AID 1159524, 2015; calls by dose curve; tested in HEK293T cells; note: read-out not given here; potency is the fitted concentration of half-maximal effect; nearly all actives have a fitted effect of over 45% in size
HCV inhibitor = qHTS Assay for Inhibitors of Hepatitis C Virus (HCV); Huh7.5.1 HCVcc-Cre infection, luciferase reporter, 44 h; Potency, µM (highest dose often 41.8 µM), inactives show at the top dose activity change, negative = inhibition, actives largely listed as inhibitors; 340,000 compounds, 3.4% hits; active = well fitted inhibition curve with a large enough effect; inconclusive = small, poorly fitted or top-dose-only effect, or another doubt; inactive = no such curve, though single readings can be large or run the other way; note: potency is the fitted concentration of half-maximal effect
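Compounds are dispensed onto cells plated 4 h earlier at 1,000 per well, with HCVcc-Cre virus (about 0.5 moi) added next. Following 44 h of culture, luminescent signal is measured for 15 sec after 15 min with substrate at room temperature.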
HCMV antiviral = qHTS Assay for inhibitors of the human cytomegalovirus (HCMV); HFF cells, HCMV-luciferase reporter, 72 h; stronger effect = lower value; activity change, negative = inhibition, % at 57.5 µM; 410,000 compounds, 4.5% hits; in the data active = activity change below about -60%; inconclusive = no clear call, values can overlap the other calls; inactive = above about -39%
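Luciferase read-out from HCMV-luciferase-infected HFFs (MOI 1 PFU/cell) 72 h post infection at 37C; compounds added after 16 h cell attachment; activity normalized between buffer-only basal and Salinomycin (10uM) inhibitor controls.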
VACV mCherry inh = qHTS for Stage-Specific Inhibitors of Vaccinia Orthopoxvirus: mCherry Reporter Primary qHTS; Vaccinia virus mCherry reporter infection, fluorescence; 310,000 compounds, 0.63% hits; AID 720579, 2013; Potency, µM (series often up to 36.5 µM), for the others: at the highest dose activity change, negative = inhibition, most hits filed as inhibitors; calls by dose curve; tested in A549 cells; note: potency is the fitted concentration of half-maximal effect; nearly all actives have a fitted effect of over 35% in size
Starred values were filed as active, the others as inactive; i = inactive; ? = inconclusive; · = no result shown; [ ] = remark or other dose. % is set by controls: 0 for no effect and ±100 for the full control effect.

SMILES	Vaccinia Venus	FMDV inh	HCV inhibitor	HCMV antiviral	VACV mCherry inh
NS(=O)(=O)c1ccc(N/N=C/c2cn(-c3ccccc3)nc2-c2cccs2)c([N+](=O)[O-])c1	-18.1%	?	11.2µM*	-113.0*	-12.7%
COc1ccc(-n2nc(C)c3c(C(F)(F)F)cc(-c4cccnc4)nc32)cc1	-7.4%	-8.4%	·	-72.6*	-14.7%
O=[N+]([O-])c1cccc(N/N=C/c2cc([N+](=O)[O-])ccc2O)c1	-23.9%	-27.3%	-19.3%	-9.2	-22.0%
Cc1ccc(F)c(NC(=O)/C(C#N)=C(\O)c2ccc(C(C)(C)C)cc2)c1	·	18.5%	17.5%	-63.2*	·
C=COC(=O)NC1CCc2cc(OC)c(OC)c(OC)c2-c2ccc(SC)c(=O)cc21 (stereo unspecified)	?	-5.2%	10.8%	?	-1.1%
NC(=S)NN=C1c2ccccc2-c2ccccc21	·	?	6.31µM*	-86.7*	·
COc1ccc(NC(=O)CSc2nc(-c3ccco3)cc(C(F)(F)F)n2)cc1Cl	-10.7%[7.34 µM]	?	·	-69.0*	-8.6%[7.34 µM]
CS(=O)(=O)Nc1cccc(-c2nc(NCc3cccnc3)c3ccccc3n2)c1	12.2%	-1.0%	·	·	14.1%
COc1ccc(-c2nc(-c3ccccn3)no2)cc1	·	7.94µM*	-21.9%	-94.4*	·
Cc1cc(-n2c(C)cc(C(=O)CSc3nnnn3-c3ccccc3)c2C)no1	-8.9%	-27.2%	8.91µM*	-9.9	-17.1%
CC(C)c1c(O)ccc2c1CC[C@H]1C(C)(C)CCC[C@]21C	?	?	2µM*	12.6	-23.1%
COc1ccccc1N1CCN(Cc2cc(Br)c(O)c3ncccc23)CC1	?	-24.8%	3.98µM*	-95.4*	?
CC(=O)c1sc(NC(=O)c2c(-c3ccccc3)c(-c3ccccc3)nn(C)c2=O)nc1C	-3.7%	-2.9%	·	-17.1	3.6%
CCCN(CCC)c1nn2c(=O)c(C(=O)NCc3cc(Br)ccc3OC)cnc2s1	-18.7%	0.0%	·	-31.0	-14.4%
CC(=O)c1cc(-c2ccccc2)n(CCC(=O)Nc2cc(C)cc(C)c2)c1C	-12.3%	-10.2%	·	0.0	-10.7%
Cc1ccccc1NC1(C#N)C(=O)Nc2ccccc21 (stereo unspecified)	-1.5%	-27.1%	-17.1%	42.0	-10.9%
CCCc1cc(N2CCOCC2)n2ncc(-c3ccccc3)c2n1	·	-1.8%	?	-61.8*	·
c1ccc2c(NCCc3c[nH]c4ccccc34)c3ccccc3nc2c1	8.91µM*	?	14.1µM*	?	?
Cc1cc2c(cc1S(=O)(=O)Nc1cccc(Cl)c1C)OCCN2C	-18.1%	35.5%	·	?	-24.9%
CCn1c(=O)c2c(nc3n2CCN3c2ccc(OC)cc2)n(C)c1=O	1.6%	-24.6%	·	-4.4	-20.2%
CC(=O)NCCNc1ncncc1-c1ccc(N(C)C)cc1	·	-8.1%	·	·	·
COc1ccccc1CNc1ncnc2c1c(-c1ccccc1)cn2-c1ccc(Br)cc1	-14.1%	-17.9%	·	?	-17.9%
CCOC(=O)N1CCC(NC(=O)c2ccc3c(c2)N=C(C)c2c(C)ccc(C)c2S3)CC1	·	-23.9%	?	-93.1*	·
C=CC(=O)Nc1cccc(Nc2nc(N[C@H]3CC[C@H](N(C)C)CC3)nc3c2ncn3C(C)C)c1	1µM*	?	?	·	?
Cc1cc(N/C=C/C(=O)c2ccccc2)ccc1Br	·	-4.7%	-2.7%	170.8	·
SMILES	Vaccinia Venus	FMDV inh	HCV inhibitor	HCMV antiviral	VACV mCherry inh
CCOC(=O)c1cccc(NC(=O)c2cc3c(=O)n(C)c4ccccc4c3n2C)c1	-27.6%	-26.3%	·	-8.1	-17.6%
CC(C)(C)c1ccc(C(=O)NCc2nnc(SCC(=O)N3CCCC3)o2)cc1	-12.8%	-20.8%	·	8.0	-5.7%
COc1ccc(OC)c(N/C(C)=C/C(=O)c2ccccc2)c1	-10.8%	10.3%	-11.0%	48.8	-14.1%
Nc1ncncc1-c1ccc2ccccc2c1	-13.7%	-17.5%	9.3%	-74.6*	i
O=C(O)COc1ccc(-c2nccc(-c3ccccn3)n2)cc1	2.5%	?	4.5%	-71.0*	9.5%
O=C(CN1CCN(Cc2ccccc2Cl)C1=O)NCCCN1CCOCC1	·	-24.0%	8.0%	-17.3	·
Cc1ccc(S(=O)(=O)N2CCCc3cc(NC(=O)c4ccc(C(C)(C)C)cc4)ccc32)cc1	-6.0%	3.6%	·	23.1	-15.5%
CCOc1ccc(NC(=O)CN(C)C(=O)CCc2ccccc2Cl)cc1OCC	?	?	-20.0%	-80.4*	-17.5%
CCC(CC)C(=O)N(CCc1ccc(OC)cc1)Cc1nc2ccccc2c(=O)[nH]1	-27.2%	·	22.4µM*	-10.7	-16.6%
COc1cc(C=NN=c2sc3ccccc3n2C)ccc1OCCO	·	·	·	8.0	·
COC(=O)c1[nH]c2c(c1C)C(=O)CC(c1ccccc1)C2 (stereo unspecified)	?	·	?	-68.7*	-9.3%
COc1ccc(N2CCN(CC(O)COc3ccc(F)cc3)CC2)cc1 (stereo unspecified)	·	-20.8%	-16.0%	?	·
CCOC(=O)/C(=N/Nc1ccccc1)N1CCCc2ccccc21	-13.7%	?	0.2%	-63.1*	-9.7%
COc1ccc(CN2CC[C@H]3C=CC[C@@H](C(=O)Nc4nccs4)[C@H]3C2=O)cc1OC	-21.5%	·	·	·	-9.0%
O=C(COC(=O)[C@H](Cc1c[nH]c2ccccc12)NC(=O)c1ccc(Cl)cc1)Nc1ccc2c(c1)OCO2	·	48.3%	0.2%	51.1	·
CC(=O)OC(C)(C)/C=C/C(=O)[C@](C)(O)C1[C@H](O)C[C@@]2(C)C3CC=C4C(C[C@H](O)C(=O)C4(C)C)[C@]3(C)C(=O)C[C@]12C (stereo partly specified)	2.51µM*	28.2µM*	-19.4%	·	0.501µM*
Cc1ccc(CSc2nnc(-c3ccc(NC(=O)CCc4ccccc4)cc3)n2C)cc1	-9.1%	·	·	·	-10.1%
Cn1c(=O)[nH]c(Nc2ccccc2)c([N+](=O)[O-])c1=O	-1.3%	2.3%	-1.6%	-93.8*	-12.1%
